In assay [1] the target is Calcium and integrin-binding protein 1 (Homo sapiens) (UniProt Q99828). Kind of assay: Primary qHTS for Identification of Calcium Integrin Binding Protein 1 (CIB1) Competitor (AID 1508620).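 Further: GST tagged CIB1 binding a fluorescein labelled alphaIIb integrin peptide tracer; top concentration of the series differs between compounds; on the % scale 0 is the no-effect control and ±100 the full control effect.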 The procedure, abridged:
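CIB1-GST (1 uM final) and compound incubated 15 min at room temperature before adding FITC-alphaIIb peptide tracer (100 nM final). Competition for binding read by fluorescence polarization (ex 480, em 540) after another 15 min at room temperature.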
A general note: Quantitative high-throughput screening tests each substance at several concentrations.

Assay [2] can be described thus: Primary qHTS for small molecule stabilizers of the endoplasmic reticulum resident proteome: Secreted ER Calcium Modulated Protein (SERCaMP) assay (AID 1508630). Further: on the % scale 0 is the no-effect control and ±100 the full control effect. The procedure, abridged: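 The SH-SY5Y reporter protocol was run at 3 concentrations up to 38.3 uM (primary) or 11 concentrations (follow-up): 16 h compound, 100 nM thapsigargin for 4 h, then extracellular luciferase luminescence.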

The target in assay [3] is Cytochrome P450 2D6 (Homo sapiens) (UniProt P10635). Kind of assay: Cytochrome P450 family 2 subfamily D member 6 (CYP2D6) small molecule antagonists: luciferase biochemical (cell-free) qHTS assay (AID 1645840; active means well fitted curve in the direction sought with a large enough effect in the repeat runs; an effect the other way counts as inactive or inconclusive; further: nearly all actives have a fitted effect of over 55% in size; further: potency means the concentration at half of the fitted maximal effect; on activity change, negative = inhibition: series mostly up to about 57 µM; on the % scale 0 is the no-effect control and ±100 the full control effect). The procedure, abridged: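 P450-Glo CYP2D6 system: proluciferin substrate converted by enzyme to luciferin, read by luminescence proportional to activity. Enzyme-substrate mix with compound 10 min at room temperature, then NADPH regeneration 1 h before detection reagent.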
Chain of Cytochrome P450 2D6 (Homo sapiens) (P10635 whole entry, looked up): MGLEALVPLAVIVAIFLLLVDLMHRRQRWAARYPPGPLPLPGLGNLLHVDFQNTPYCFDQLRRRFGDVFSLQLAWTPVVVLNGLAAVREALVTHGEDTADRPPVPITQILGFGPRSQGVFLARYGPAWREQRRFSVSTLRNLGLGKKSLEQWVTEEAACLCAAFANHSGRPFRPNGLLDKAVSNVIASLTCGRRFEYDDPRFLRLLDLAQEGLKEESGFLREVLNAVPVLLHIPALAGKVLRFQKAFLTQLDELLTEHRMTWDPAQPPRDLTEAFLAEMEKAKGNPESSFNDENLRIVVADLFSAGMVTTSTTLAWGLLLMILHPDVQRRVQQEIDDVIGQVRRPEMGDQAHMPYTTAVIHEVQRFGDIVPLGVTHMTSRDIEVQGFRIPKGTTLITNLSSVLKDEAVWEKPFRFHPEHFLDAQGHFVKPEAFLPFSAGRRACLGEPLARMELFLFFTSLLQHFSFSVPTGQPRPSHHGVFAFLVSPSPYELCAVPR

In assay [4] the target is Cytochrome P450 2C9 (Homo sapiens) (UniProt P11712). Kind of assay: Cytochrome P450 family 2 subfamily C member 9 (CYP2C9) small molecule antagonists: luciferase biochemical (cell-free) qHTS assay (AID 1645842; active means well fitted curve in the direction sought with a large enough effect in the repeat runs; an effect the other way counts as inactive or inconclusive; further: nearly all actives have a fitted effect of over 55% in size; further: potency means the concentration at half of the fitted maximal effect; on activity change, negative = inhibition: series mostly up to about 57 µM; on the % scale 0 is the no-effect control and ±100 the full control effect). Summed up: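 P450-Glo CYP2C9 system: proluciferin substrate with enzyme in mix containing 0.4% BSA, 10 min at room temperature, then NADPH regeneration solution added and incubated 1 h at 37C. Detection reagent stopped reaction; luminescence read after 20 min as RLU.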
Chain of Cytochrome P450 2C9 (Homo sapiens) (P11712 whole entry, looked up): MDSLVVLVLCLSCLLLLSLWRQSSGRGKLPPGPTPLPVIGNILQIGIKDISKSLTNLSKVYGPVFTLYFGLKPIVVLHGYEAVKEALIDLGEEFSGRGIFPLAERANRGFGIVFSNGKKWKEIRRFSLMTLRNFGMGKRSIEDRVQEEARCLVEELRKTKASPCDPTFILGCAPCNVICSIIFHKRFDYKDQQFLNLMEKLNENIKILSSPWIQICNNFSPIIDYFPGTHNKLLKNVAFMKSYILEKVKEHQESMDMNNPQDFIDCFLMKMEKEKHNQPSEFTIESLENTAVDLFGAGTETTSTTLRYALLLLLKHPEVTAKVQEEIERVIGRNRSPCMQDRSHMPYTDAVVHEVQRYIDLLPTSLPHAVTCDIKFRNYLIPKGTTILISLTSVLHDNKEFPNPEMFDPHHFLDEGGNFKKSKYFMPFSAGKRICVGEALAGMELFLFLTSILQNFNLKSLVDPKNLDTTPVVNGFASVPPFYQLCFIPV

Assay [5] can be described thus: Primary qHTS for inhibitors of nuclear receptor binding SET domain protein 2 (NSD2) in an isogenic RCH-ACV NSD2 p.E1099K mutant (9B) (AID 1645876). Further: nearly all actives have a fitted effect of over 70% in size. Further: potency means the concentration at half of the fitted maximal effect.
The target in assay [6] is N-terminal Xaa-Pro-Lys N-methyltransferase 1 (Homo sapiens) (UniProt Q9BV86). Kind of assay: Confirmatory qHTS for Inhibitors of N-terminal methyltransferase 1 (NTMT1): MTaseGlo Assay (AID 1645874). Further: potency means the concentration at half of the fitted maximal effect; nearly all actives have a fitted effect of over 65% in size. The procedure, abridged:
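Room-temperature NTMT1 reaction, 30 min, with 100 uM SAM and 1 uM SPKRIA substrate; enzyme 125 nM. Read-out: MTase-Glo luminescence, normalized to no-enzyme and DMSO controls.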

Where “and” joins values, the source holds several entries; their conditions need not be identical. Identical values can stand only once. Inconclusive results are not listed. Unmarked numbers belong to inactive results. Calls of active or inactive are those of the source. Unless noted, the call rests on the fitted dose curve; in most records, active means well fitted curve in the direction sought with a large enough effect; inconclusive means small, poorly fitted or top-dose-only effect, or another doubt; inactive means no such curve, though single readings can be large; an effect the other way counts as inactive or inconclusive.

Chain of Calcium and integrin-binding protein 1 (Homo sapiens) (Q99828 whole entry, looked up): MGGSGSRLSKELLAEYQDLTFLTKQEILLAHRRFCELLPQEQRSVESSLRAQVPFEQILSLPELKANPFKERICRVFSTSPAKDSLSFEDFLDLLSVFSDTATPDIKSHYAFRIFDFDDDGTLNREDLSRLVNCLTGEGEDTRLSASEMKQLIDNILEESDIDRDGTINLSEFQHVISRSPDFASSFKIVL
Chain of N-terminal Xaa-Pro-Lys N-methyltransferase 1 (Homo sapiens) (Q9BV86 whole entry, looked up): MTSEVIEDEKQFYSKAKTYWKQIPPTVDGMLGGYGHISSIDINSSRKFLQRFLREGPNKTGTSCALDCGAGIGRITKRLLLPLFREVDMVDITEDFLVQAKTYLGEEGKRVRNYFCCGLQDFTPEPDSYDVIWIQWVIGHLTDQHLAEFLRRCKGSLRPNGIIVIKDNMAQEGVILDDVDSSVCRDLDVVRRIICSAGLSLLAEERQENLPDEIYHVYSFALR

Regarding `C[C@@H]1CCO[C@H]2Cn3cc(C(=O)NCc4ccc(F)cc4F)c(=O)c(O)c3C(=O)N12`, the Potency entry in assay [1], in assay [2], in assay [3] and in assay [4] was “inactive” in each case. In addition, the Potency in assay [5] was 20.5 µM (active).

`CCN1CCC(n2cc(CNc3cc(Cl)c4ncc(C#N)c(Nc5ccc(F)c(Cl)c5)c4c3)nn2)CC1`: the Potency entry in assay [1] and in assay [2] was “inactive” throughout. Besides, the Potency in assay [3] was 12 µM (active); in assay [4], 7.56 µM (active); in assay [6], 10 µM (active); in assay [5], 23.5 µM (active).

Regarding `CC(C)(O)CC(=O)NCCn1ccc2ncnc(Nc3ccc(Oc4cccc(C(F)(F)F)c4)c(Cl)c3)c21`, the Potency result in assay [1] and in assay [2] was “inactive” each time. Besides, the Potency in assay [3] was 12 µM (active); in assay [4], 5.35 µM (active); in assay [5] it was 20.5 µM (active) and 11.8 µM (active).

Take `N#CC(c1ccc(Cl)cc1)c1c(Cl)cc(-n2ncc(=O)[nH]c2=O)cc1Cl` (stereo not drawn): the Potency entry in assay [1] and in assay [2] was “inactive” in each case. Besides, in assay [4], the Potency is 19 µM (active).

`Clc1ccc(COC(Cn2ccnc2)c2ccc(Cl)cc2Cl)c(Cl)c1` (stereo not drawn): the Potency entry in assay [1] and in assay [2] was “inactive” in each case. Moreover, the Potency in assay [3] is 1.07 µM (active); in assay [4] it was 0.19 µM (active).

On to `COc1ccc(-c2cc3nccn3c(Nc3ncccc3C(N)=O)n2)cc1OC`, for which the Potency entry in assay [1], in assay [2] and in assay [3] was “inactive” throughout. Further, the Potency in assay [4] was 5.35 µM (active); in assay [5], 0.649 µM (active).

On to `CC(C)CN(C[C@@H](O)[C@H](Cc1ccccc1)NC(=O)O[C@H]1CO[C@H]2OCC[C@H]21)S(=O)(=O)c1ccc(N)cc1`, for which the Potency result in assay [1] and in assay [2] was “inactive” in each case. The Potency in assay [4] was 7.56 µM (active).

For `CCN1CCN(c2ccc(Nc3cc(N(C)C(=O)Nc4c(Cl)c(OC)cc(OC)c4Cl)ncn3)cc2)CC1`, the Potency entry in assay [1], in assay [2] and in assay [5] was “inactive” in each case. In assay [4], the Potency is 23.9 µM (active).

With `CC(C)(C)c1nc(-c2cccc(NS(=O)(=O)c3c(F)cccc3F)c2F)c(-c2ccnc(N)n2)s1`, the Potency entry in assay [1], in assay [2] and in assay [3] was “inactive” each time. Moreover, the Potency in assay [4] is 6.74 µM (active); in assay [5], 5.9 µM (active).

For the molecule `CCc1cc(-c2n[nH]c(C)c2-c2ccc3c(c2)OCCO3)c(O)cc1O`, the Potency entry in assay [1] and in assay [2] was “inactive” throughout. The figures for the Potency in assay [3], in assay [4] and in assay [5] were 4.25 µM (active), 0.756 µM (active) and 8.33 µM (active), respectively.

As to `C[C@@H](N)c1ccc(C(=O)Nc2ccnc3[nH]ccc23)cc1`, the Potency result in assay [1], in assay [2], in assay [3] and in assay [4] was “inactive” each time. The Potency in assay [5] was 9.34 µM (active).

Turning to `Clc1ccc(C2(c3ccc(-c4cn[nH]c4)cc3)CCNCC2)cc1`, the Potency entry in assay [1] and in assay [2] was “inactive” each time. Further, the Potency in assay [3] is 3.38 µM (active); in assay [4] it was 1.2 µM (active); in assay [5], 3.65 µM (active) and 3.72 µM (active).

Take `Nc1ncnc2c1c(-c1cccc(OCc3ccccc3)c1)cn2C1CC(CN2CCC2)C1` (stereo not drawn): the Potency result in assay [1] and in assay [2] was “inactive” throughout. Further, the Potency in assay [3] is 12 µM (active); in assay [5] it was 4.59 µM (active).

For `CC(C)C[C@@H](C(=O)N[C@H](C(=O)OC1CCCC1)c1ccccc1)[C@H](O)C(=O)NO`, the Potency result in assay [1], in assay [2] and in assay [3] was “inactive” in each case. Also, the Potency in assay [4] is 5.35 µM (active); in assay [5], 14.8 µM (active).

In the case of `Cc1ccc(NC(=O)c2cccc(N(C)C)c2)cc1NC(=O)c1ccc(O)cc1`, the Potency entry in assay [1] and in assay [2] was “inactive” each time. Also, the Potency in assay [4] is 7.56 µM (active).

`Cc1cc(OCCCS(C)(=O)=O)cc(C)c1-c1cccc(COc2ccc3c(c2)OC[C@H]3CC(=O)O)c1`: the Potency entry in assay [1] and in assay [2] was “inactive” each time. Moreover, the Potency in assay [4] was 21.3 µM (active).

Consider `Cc1cnc(Nc2cccc(CN3CCOCC3)c2)nc1Nc1cccc(S(=O)(=O)NC(C)(C)C)c1`, for which the Potency entry in assay [1] and in assay [2] was “inactive” in each case. The Potency was 15.1 µM (active) in assay [3], 5.35 µM (active) in assay [4] and 0.515 µM (active) in assay [5].

As for `CC[C@H](CC#N)OC(=O)N[C@@H](C)c1cccc(NC(=O)Nc2ccc(-c3cnco3)c(OC)c2)c1`, the Potency entry in assay [1] and in assay [2] was “inactive” each time. Besides, the Potency in assay [3] is 0.338 µM (active); in assay [4], 0.0756 µM (active); in assay [5], 129 nM (active) and 166 nM (active).

On to `CC(=O)Nc1cccc(-n2c(=O)n(C3CC3)c(=O)c3c(Nc4ccc(I)cc4F)n(C)c(=O)c(C)c32)c1`, for which the Potency result in assay [1], in assay [2] and in assay [5] was “inactive” in each case.

For the molecule `CCN(CC)CCCCNc1nc2cc(Cl)c(Cl)cc2nc1-c1ccc(-c2cccs2)s1`, the Potency result in assay [1] and in assay [2] was “inactive” throughout. Also, the Potency in assay [5] was 7.42 µM (active).

Regarding `CS(=O)(=O)c1ccc(C2=C(c3ccccc3)C(=O)OC2)cc1`, the Potency result in assay [1], in assay [2] and in assay [5] was “inactive” each time.

Turning to `CN1c2ccccc2C(=O)N2CCc3c([nH]c4ccccc34)C21` (stereo not drawn), the Potency result in assay [1] and in assay [2] was “inactive” in each case. Besides, the Potency in assay [5] is 2.09 µM (active).

Turning to `Cc1ccc(NC(=O)c2ccc(CN3CCN(C)CC3)cc2)cc1Nc1nc(-c2cccnc2)cs1`, the Potency result in assay [1] and in assay [2] was “inactive” throughout. Moreover, the Potency in assay [5] is 14.6 µM (active) and 14.8 µM (active).

`CC(C)Oc1cc(Nc2nc(N[C@@H](C)c3ccc(F)cn3)ncc2Cl)[nH]n1`: the Potency entry in assay [1] and in assay [2] was “inactive” throughout. The Potency in assay [5] was 7.42 µM (active) and 8.2 µM (active).

On to `Nc1nc(Cl)nc2c1ncn2[C@@H]1O[C@H](CO)[C@@H](O)[C@H]1F`, for which the Potency entry in assay [1] and in assay [2] was “inactive” each time. In assay [5], the Potency was 0.0231 µM (active).

Regarding `CCC[C@H](Nc1nc(-c2ccc(NC(=O)NCC)c(OC)c2)ncc1C)c1cccnc1`, the Potency entry in assay [1] and in assay [2] was “inactive” in each case. The Potency in assay [5] is 0.0263 µM (active).

Consider `CC(C)[C@H](O)C(=O)N[C@@H](C)C(=O)N[C@@H]1C(=O)N(C)CCc2ccccc21`, for which the Potency result in assay [1], in assay [2] and in assay [5] was “inactive” in each case.

Take `Cc1cnc(CNC(=O)c2c(=O)c3ccc(N4CCCN(C)CC4)nc3n3c2sc2ccccc23)cn1`: the Potency entry in assay [1], in assay [3] and in assay [4] was “inactive” in each case. The Potency in assay [5] is 0.152 µM (active).

For the molecule `CNC(=O)[C@H](Cc1ccccc1)NC(=O)[C@H](CC(C)C)[C@H](CSc1cccs1)C(=O)NO`, the Potency result in assay [1], in assay [3], in assay [4] and in assay [5] was “inactive” throughout.

Regarding `NC(=O)c1noc([C@H](CCCC2CCCCC2)CC(=O)NO)n1`, the Potency result in assay [1] and in assay [2] was “inactive” each time. Further, in assay [5], the Potency was 1.86 µM (active).

`CN1CCc2c(n(Cc3ccc(C(=O)NO)cc3)c3ccccc23)C1`: the Potency entry in assay [1] was “inactive”. The Potency is 6.74 µM (active) in assay [3]; 18.3 µM (active) and 16.6 µM (active) in assay [5].

As to `COc1c(C)cnc(Cn2cnc3c(Cl)nc(N)nc32)c1C`, the Potency result in assay [1] and in assay [2] was “inactive” each time. Further, the Potency in assay [5] is 0.235 µM (active).

In the case of `O=C(O)CCNc1cc(N2CCc3ccccc3CC2)nc(-c2ccccn2)n1`, the Potency result in assay [1] and in assay [5] was “inactive” throughout. In assay [3], the activity change, negative = inhibition was 10.8% [at 11.5 µM].

With `Cc1nc(NC(=O)N2CCC[C@@H]2C(N)=O)sc1-c1csc(C(C)(C)C)n1`, the Potency entry in assay [1] and in assay [2] was “inactive” in each case. Besides, the Potency in assay [5] is 7.31 µM (active).

For the molecule `NCc1c[nH]c(=S)n1[C@H]1CCc2c(F)cc(F)cc2C1`, the Potency entry in assay [1], in assay [2] and in assay [5] was “inactive” each time.

Take `CCC[C@H](N[C@@H](C)C(=O)N1[C@@H]2CCCC[C@H]2C[C@H]1C(=O)O)C(=O)OCC`: the Potency entry in assay [1], in assay [2] and in assay [5] was “inactive” each time.

Turning to `COc1ccc(C=CC(=O)Nc2ccccc2C(=O)O)cc1OC`, the Potency entry in assay [1] and in assay [3] was “inactive” in each case. Further, the Potency in assay [4] is 16.9 µM (active).

Regarding `COc1cc2c(cc1Cc1cccc(Cl)c1F)c(=O)c(C(=O)O)cn2[C@H](CO)C(C)C`, the Potency result in assay [1] and in assay [2] was “inactive” each time. The Potency in assay [5] is 7.42 µM (active).

`CNC(=O)c1ccc2c(C(=Nc3cccc(CN(C)C)c3)c3ccccc3)c(O)[nH]c2c1`: the Potency entry in assay [1] and in assay [4] was “inactive” each time. In addition, in assay [5], the Potency is 16.3 µM (active) and 13.2 µM (active).

Take `O=c1cc(-c2ccc(O)c(O)c2)oc2cc(O)cc(O)c12`: the Potency entry in assay [1] and in assay [2] was “inactive” throughout. For the same molecule, the Potency in assay [5] was 10.5 µM (active).

The values above are taken from PubChem BioAssay (NCATS).
